From PubChem BioAssay (NCI)
About 83,000 compounds went through this panel and 20% of them were active in at least one assay; those are over-represented in the sample as a whole.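 Activity criterion: percent growth below 10, measured after cells in 96-well plates were exposed to a single compound concentration for 48 hours.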 Unmarked numbers belong to inactive results. The source made the active and inactive calls.

test system: T-47D breast; assay: NCI-60 one-dose screen, 48 h (100 = growth as untreated, 0 = no growth, -100 = all killed); details: 10 µM unless noted

SMILES	growth
O=[N+]([O-])c1cccc(/C=C/c2ccccn2)c1	37.9%
COc1ccc(-c2nc3ccccn3c2/C=C/C(=O)c2cc(OC)c(OC)c(OC)c2)cc1	26.6%
COc1ccc(/C(C)=C(\c2ccc(Cl)cc2)c2ccc(OCCN3CCCCC3)cc2)cc1F	47.4%
CCOc1cccnc1/C=N/NC(N)=S	71.8%
CCCCCCCC/C=C/CCCCCCCC1=NCC[N+]1(CCO)CCO	90.5%
O=C(Nc1ccccc1)c1sc(-c2cccc(C(F)(F)F)c2)cc1O	59.3%
CCN(CC)S(=O)(=O)c1ccc(O)c(NC(=O)c2[nH]c(C)c(C(C)=O)c2CCc2ccc(Cl)cc2)c1	13%
COc1ccc(-c2nnc(SCC(=O)NC3=NN=C(c4ccccc4)CS3)o2)cc1	78.4%
N=C(N)c1ccc(-c2ccc(-c3ccc(Cl)cn3)s2)cc1	55.4%
C[C@@H]1C(=O)N(C[C@H](Cc2ccccc2)N(Cc2ccccc2)Cc2ccccc2)[C@]1(Cc1ccccc1)C(=O)OC(C)(C)C	47.4%
COc1cccc(CCC2CCCN(c3cc(C)nc(N)n3)C2)c1 (centres undefined)	45.9%
Cc1[nH]c(-c2nc3ccccc3[nH]2)c(C)c1C(=O)N1CCOCC1	99.1%
CN(C)CCCCNc1ccc(NCCCCN(C)C)c2c1C(=O)c1c(O)ccc(O)c1C2=O	97.1%
COc1cc(C(=O)Nc2cc(O)c(CC=C(C)C)c(O)c2)cc2c1O[C@]1(C)CC[C@@H](O)C(C)(C)[C@H]1C2	3.79% (active)
CCN(CC)CCNc1ccc(C)c2sc3cc(C)ccc3c(=O)c12	66.5%
O=[N+]([O-])c1ccc(-c2cc3c(Nc4ccc(Cl)c(C(F)(F)F)c4)ncnc3s2)cc1	-6.08% (active)
Nc1nc(Nc2ccc(Cl)cc2)nn1S(=O)(=O)c1ccc(-c2ccc(F)cc2)cc1	68.6%
Cn1ccc(Cc2cnc(N)s2)n1	101%
CCCCN1CCN(c2ccc3nc(-c4ccc5nc(-c6cc(OC)c(OC)c(OC)c6)[nH]c5c4)[nH]c3c2)CC1	66%
CCCCNC(=O)c1cc(NCc2cc(O)ccc2O)ccc1O	58.1%

SMILES	growth
C=CCN1C(=O)[C@]2(SC1=S)[C@H](c1cccc(Cl)c1)CN(C)[C@]21C(=O)NC2C=CC(Cl)=C[C@H]21 (some centres undefined)	15.6%
CC(C)(C)c1ccc(C(=O)Nc2sc3c(c2C(N)=O)CCC(=O)C3)cc1	-13.7% (active)
CCOC(=O)c1cnn2c(-c3ccc(Cl)cc3)nc(NCc3ccccc3)nc12	43.3%
CN(C)CN1CCN(c2ccc3nc(-c4ccc5nc(-c6ccc(C(F)(F)F)cc6)[nH]c5c4)[nH]c3c2)CC1	61.4%
CCc1c(C(=O)N[C@@H]2c3cc(Cl)ccc3CC[C@@H]2O)[nH]c(C)c1C(C)=O	70.4%
c1ccc(-c2oc3ccccc3c2-c2ccccc2)cc1	75.7%
O=C(c1ccccc1)c1ccc(Cl)c([N+](=O)[O-])c1	71.5%
N=C(N)c1ccc(-c2ccc(-c3ccc(Cl)c(Cl)c3)o2)nc1	85.9%
CCOC(=O)c1ccc(NC(=O)CCCN(CC)CC)cc1	92.6%
C=C1C(=O)O[C@H]2[C@H]1CC/C(COC(=O)/C=C\C(=O)NCc1ccc(Cn3c(=O)sn(-c4ccc(C#N)cc4)c3=O)cc1)=C\CC[C@@]1(C)O[C@@H]21	-59.9% (active)
C[C@@H]1CC[C@@H]2[C@@H]1[C@H](OC(=O)/C=C/c1ccccc1)[C@]1(CCCOCCOCCOCCOC(=O)CCCC[C@@H]3SC[C@@H]4NC(=O)N[C@@H]43)C[C@@H](OC(=O)CO)[C@@]2(C)O1	92.4%
CC(C)c1ccc(NC(=O)Cc2ccc(Nc3ncnc4cc(-c5cnn(CCN(C)C)c5)ccc34)cc2)cc1	-37.1% [30 µM] (active)
CN(C)c1ccc(-c2cc(-c3ccc(Nc4nc(Nc5ccccc5)nc(Nc5ccc(Cl)cc5)n4)cc3)nc(N)n2)cc1	29.3%
O=C1Nc2ccccc2/C1=N/N=C/c1c[nH]c2ccccc12	61%
CC(=O)Nc1nccs1	97.7%
CCCCC1COc2cccc3c(SCC(=O)N(C)c4cccc(Cl)c4)cc[n+]1c23 (centres undefined)	107%
Cl.Fc1c[c-]c(-c2ccccn2)c(F)c1.[Pt].c1ccc(P(c2ccccc2)C([PH+](c2ccccc2)c2ccccc2)[PH+](c2ccccc2)c2ccccc2)cc1	27.7%
COc1cc2nc(Nc3ccc(F)cc3)nc(N)c2cc1OC	83.2%
N#Cc1c(N)n2c(nc1=Nc1ccc([N+](=O)[O-])cc1)sc1cc(Cl)ccc12	78.2%
